A word on the AC50: it is the concentration giving half of the maximal activity seen.

Values joined by “and” are separate entries in the source; they are usually repeats but may differ in a detail not shown here. Identical values can stand only once. A structure can be active in one record and inactive in another. Active and inactive are the calls of the source. How the source made its calls: active means hit-call score of the fitted dose curve at least 0.9, where 1 is the maximum; inactive means score below 0.9.

Read-out in the assay: Paternally Expressed 10 (PEG10), PEG10 (gene 23089)
Put plainly: LTEA_HepaRG_PEG10: Life Technologies and Expression Analysis (LTEA) Assay for Paternally Expressed 10 (PEG10) using HepaRG (AID 2283520).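 On AC50: PEG10 transcript by qRT-PCR normalised to ACTB GAPDH and POLR2A.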 The following applies: mRNA level, 48 h; actives raise or lower the signal. On the procedure: LTEA_HepaRG is a cell based, multiplexed-readout assay that uses HepaRG, a human liver cell line, with measurements taken at 48 hours after chemical dosing on a 96-well plate.LTEA_HepaRG_PEG10 is one of 102 assay component(s) measured in the LTEA HepaRG cell culture assay. It is a marker of Cell proliferation, survival, death.Data from the assay component LTEA_HepaRG_PEG10 was analyzed into 1 endpoint. This assay endpoint, LTEA_HepaRG_PEG10, was analyzed with bidirectional fitting relative to DMSO as the negative control and baseline of activity. Using a type of inducible reporter, measures of mRNA induction for gain or loss-of-signal activity can be used to understand regulation of transcription factor activity. To generalize the intended target to other relatable targets, this assay endpoint is annotated to the dna binding intended target family, where the subfamily is xenobiotic metabolism.
A total of 1060 chemcials from the ToxCast library were tested in eight-point concentration-response experiments. Cell culture and cytotoxicity assays were conducted at Thermo Fisher Scientific's Custom Services facility (Madison, WI). A single lot of human HepaRG cells (Thermo Fisher Scientific, Frederick, MD) was used for the cell culture experiments. 96-well format collagen type I coated plates of human HepaRG cells were prepared using established methods. Briefly, cryopreserved HepaRG cells were thawed, plated at a density of approximately 100,000 cells/well in HepaRG Thaw, Plate, and General Purpose media (HPRG770, Thermo Fisher Scientific), and incubated for 48 hours. 0.5% DMSO was selected as vehicle control to balance the requisite need of DMSO in HepaRG cultures to maintain differentiation (for example, baseline metabolism, proportions of hepatocytes vs. cholangiocytes), while enabling further hepatic receptor pathway activation (for example, PXR and CAR) in response to chemical exposure. 48 hours after plating, the culture medium was replaced with HepaRG Serum-Free Incudtion Media. Cells were exposed to each test chemical in duplicate and maintained in CO2 incubators for another 48 hours. Chemical plates were thawed to room temperature and 200x concentrations of treatment groups were prepared. 8-point conentration-reponse curves were made with the highest exposure at 100 uM, followed by half-log dilutions, all in 0.5% DMSO. Each test plate contained variouse controls, induction positive controls (1mM phenobarbital), cytotoxicity positive controls ([…] aflatoxin B1), vehicle controls (0.5% DMSO), and total lysis controls (0.5% DMSO). Cell morphology images were taken using an Essen IncuCyte FLR automated microscope, with six 96-well plates imaged in about 24 minutes. Images were captured and exported and JPEG files. Spent culture media was transfered to black-well plates for the LDH assay, and remaining media was sorted at -80 C for later use. Cells were treated with RLT buffer and frozen until shipped for gene expression analysis. Total RNA was isolated from the cell suspension in 75 uL of Buffer RLT (Qiagen, Germantown, MD 20874) by Quintiles/Expression Analysis (Durham, NC) using a custom isolation procedure. Total RNA from each plate well was transferred to a preamplification plate. Fluidigm's 96.96 Dynamic ArrayTM (Fluidigm, Amsterdam, the Netherlands) technology was used for gene expression analyses by quantitative reverse transcription polymerase chain reaction (qRT-PCR, performed by Quintiles/Expression Analysis, Durham, NC)89. Standard TaqManTM Assays (Applied Biosystems/ThermoFisher Scientific, Foster City, CA) were used to assess the expression of 93 genes selected based on their selectivity and sensitivity to important hepatic receptors known to be modulated by environmental chemicals; importance in human hepatocyte functionality; and hepatotoxicity. […]
For the compound `COc1nn(CSP(=S)(OC)OC)c(=O)s1`, the result was inactive.

As to `CC(C)(C)C(O)/C(=C\c1ccc(Cl)cc1Cl)n1cncn1` (stereo not given), the AC50 was 62.5 µM (active).

In the case of `CCOCN(C(=O)CCl)c1c(C)cccc1CC`, the call was inactive.

Take `CCOC1Oc2ccc(OS(C)(=O)=O)cc2C1(C)C` (stereo not given): the AC50 was 28.4 µM (active).

Consider `OCCOc1ccccc1`, for which the compound was called inactive.

For `CCCN(CCOc1c(Cl)cc(Cl)cc1Cl)C(=O)n1ccnc1`, the concentration at half-maximal activity (AC50) was 6.24 µM (active).

Consider `CNC(=O)Oc1ccccc1OC(C)C`, for which the compound was called inactive.

Consider `C#CCN1C(=O)COc2cc(F)c(N3C(=O)C4=C(CCCC4)C3=O)cc21`, for which the AC50 was 37.8 µM (active).

`CC[C@H](C)[C@H]1O[C@]2(C=C[C@@H]1C)C[C@@H]1C[C@@H](C/C=C(\C)[C@@H](O[C@H]3C[C@H](OC)[C@@H](O[C@H]4C[C@H](OC)[C@@H](O)[C@H](C)O4)[C@H](C)O3)[C@@H](C)/C=C/C=C3\CO[C@@H]4[C@H](O)C(C)=C[C@@H](C(=O)O1)[C@]34O)O2` (tested in a mixture with another compound): the AC50 is 49.3 µM (active).

`CN1CSC(=S)N(C)C1`: the result was inactive.

With `COP(=S)(OC)Oc1ccc([N+](=O)[O-])cc1`, the compound was classed as inactive.

As for `COP(=O)(OC)OC=C(Cl)Cl`, the outcome was inactive.

With `O=[N+]([O-])c1c(Cl)c(Cl)c(Cl)c(Cl)c1Cl`, the AC50 is 69.8 µM (active).

Turning to `O=C(O)C(F)(F)C(F)(F)C(F)(F)C(F)(F)C(F)(F)C(F)(F)C(F)(F)F`, the compound was called inactive.

Consider `O=C1c2ccccc2C(=O)N1SC(Cl)(Cl)Cl`, for which the compound was called inactive.

For the compound `N#Cc1c(Cl)c(Cl)c(Cl)c(C#N)c1Cl`, the call was inactive.

Regarding `O=[N+]([O-])/N=C1\NCCN1Cc1ccc(Cl)nc1`, the AC50 is 16.6 µM (active).

For the compound `O=S(=O)(O)C(F)(F)C(F)(F)C(F)(F)C(F)(F)C(F)(F)C(F)(F)C(F)(F)C(F)(F)F`, the compound was called inactive.

On to `N#CN`, for which the outcome was inactive.

Take `Oc1cc(Cl)ccc1Oc1ccc(Cl)cc1Cl`: the AC50 is 51 µM (active) and the call was inactive.

For the compound `CC(C)N(C(=O)COc1nnc(C(F)(F)F)s1)c1ccc(F)cc1`, the AC50 was 22.2 µM (active).

`CNC(=O)/C=C(\C)OP(=O)(OC)OC`: the call was inactive.

As for `O=C(O)CCCOc1ccc(Cl)cc1Cl`, the AC50 was 10.4 µM (active).

In the case of `COP(=S)(OC)Oc1ccc(SC)c(C)c1`, the AC50 was 9.92 µM (active).

For `C[C@H]1[C@H](c2ccc(Cl)cc2)SC(=O)N1C(=O)NC1CCCCC1`, the AC50 was 12.8 µM (active).

Turning to `CC1(c2ccc(Oc3ccccc3)cc2)OC(=O)N(Nc2ccccc2)C1=O` (stereo not given), the AC50 is 6.47 µM (active).

For the compound `ClC1C(Cl)C(Cl)C(Cl)C(Cl)C1Cl` (stereo not given), the AC50 is 4.25 µM (active) and 27.6 µM (active).

Consider `CCc1ccc(C(=O)NN(C(=O)c2cc(C)cc(C)c2)C(C)(C)C)cc1`, for which the compound was classed as inactive.

With `O=C(NC(=O)c1c(F)cccc1F)Nc1ccc(OC(F)(F)C(F)OC(F)(F)F)c(Cl)c1` (stereo not given), the result was inactive.

As for `CCCN(CCC)c1c([N+](=O)[O-])cc(C(F)(F)F)cc1[N+](=O)[O-]`, the compound was classed as inactive.

For `CCC(C)Nc1c([N+](=O)[O-])cc(C(C)(C)C)cc1[N+](=O)[O-]` (stereo not given), the concentration at half-maximal activity (AC50) was 29.9 µM (active).

As to `O=C(O)COc1ccc(Cl)cc1Cl`, the AC50 is 10.1 µM (active).

In the case of `CNC(=O)Oc1cccc(N=CN(C)C)c1`, the outcome was inactive.

For `CCN(CC)C(=O)SCc1ccc(Cl)cc1`, the outcome was inactive.

Consider `CC1(C)C(C=C(Cl)Cl)C1C(=O)OC(C#N)c1ccc(F)c(Oc2ccccc2)c1` (stereo not given), for which the call was inactive.

For the compound `CC(C)OC(=O)Nc1cccc(Cl)c1`, the outcome was inactive.

Regarding `CC(C)(C)C(O)C(Oc1ccc(Cl)cc1)n1cncn1` (stereo not given), the outcome was inactive and the AC50 was 1.4 µM (active).

For the compound `Clc1ccccc1-c1nnc(-c2ccccc2Cl)nn1`, the AC50 was 30.7 µM (active).
